Results published in PubChem BioAssay (NCI).
About 83,000 compounds went through this panel and 20% of them were active in at least one assay; those are over-represented in the sample as a whole.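 Testing used 96-well plates and a 48-hour single-concentration exposure. Example: -40 means 40% of the starting cells died.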 A number with no mark means an inactive call. Activity calls are given as the source filed them. The calls were made as follows: active = growth percent below 10; inactive = the rest.

Assays:
Assay in all cases: NCI-60 one-dose screen, 48 h (100 = growth as untreated, 0 = no growth, -100 = all killed)
Details in all cases: 10 µM unless noted
SK-MEL-2 melanoma = system: SK-MEL-2 melanoma
EKVX NSCLC = system: EKVX NSCLC
SN12C renal = system: SN12C renal
UO-31 renal = system: UO-31 renal
TK-10 renal = system: TK-10 renal
ACHN renal = system: ACHN renal
CAKI-1 renal = system: CAKI-1 renal
A498 renal = system: A498 renal
CCRF-CEM leukemia = system: CCRF-CEM leukemia
MOLT-4 leukemia = system: MOLT-4 leukemia

| Compound | growth (SK-MEL-2 melanoma) | growth (EKVX NSCLC) | growth (SN12C renal) | growth (UO-31 renal) | growth (TK-10 renal) | growth (ACHN renal) | growth (CAKI-1 renal) | growth (A498 renal) | growth (CCRF-CEM leukemia) | growth (MOLT-4 leukemia) |
| --- | --- | --- | --- | --- | --- | --- | --- | --- | --- | --- |
| COc1ccc(CCC2NCCc3c(Br)c4c(c(OC)c32)OCO4)cc1 (stereo not given) | -16.9% (active) | 24.4% | 13.2% | 21.1% | 44% | 15.5% | 16.5% | 79% | 19.6% | 9.59% (active) |
| CC1CCc2c(sc3nc(SCC(=O)c4cccc(Br)c4)n(-c4ccccc4)c(=O)c23)C1 (stereo not given) | 99.2% | 66.2% | 32.8% | 16.6% | -21.6% (active) | -60.6% (active) | 6.39% (active) | 114% | 35.3% | 28.6% |
| CCOc1ccccc1[C@H]1C(C(=O)c2ccc(Cl)cc2)C2(N[C@@H]1c1ccccc1)C(=O)Nc1ccc(Cl)cc12 (stereo not given in full) | -11.2% (active) | 21.5% | -57.3% (active) | 16.7% | 61.4% | 22.4% | 18.5% | 80.9% | 26.2% | -23.4% (active) |
| COc1ccc(-c2cc(C(=O)OCc3ccc(Br)cc3)nn2-c2ccc(S(C)(=O)=O)cc2)cc1OC | 95% | 76.1% | 78.3% | 42.4% | 75.5% | 85.1% | 83.5% | 70.3% | 84.2% | 64.5% |
| COc1ccc(-c2cc(C(=O)N=Nc3c(O)[nH]c4ccc(Cl)cc34)c3ccccc3n2)cc1 | 63.4% | 21.3% | 51.4% | 80.6% | 116% | -6.95% (active) | 44.6% | 148% | 85.7% | 68.8% |
| Cc1[nH]nc2ccc3nc(-c4cnn(CCO)c4)c4c(c3c12)CCCC4 | 21.1% | 27.2% | 32.3% | 21.5% | 21.1% | 21.4% | 4.55% (active) | -7.65% (active) | 28.7% | 34% |
| Nc1nn2c(-c3cc4cc(Br)ccc4oc3=O)ccnc2c1N=Nc1ccccc1 | 16.1% | 36.4% | -24.4% (active) | 30.2% | 39.9% | 0.225% (active) | 15.1% | -17% (active) | 94.5% | 87.1% |
| COc1cc(C2C(C(=O)OCc3ccccc3)=C(C)Nc3nc4ccccc4n32)cc(OC)c1OC (stereo not given) | 47.5% | 36.8% | 37.1% | 1.37% (active) | 34.6% | -4.94% (active) | 6.89% (active) | -22.7% (active) | 41.7% | 33.2% |
| Cc1nc(N)ncc1-c1ccc2ncnc(N3CCc4cc(F)c(Cl)cc43)c2c1 | 100% | 20.3% | 54.9% | 27.6% | 5.99% (active) | 27.2% | 14.1% | 25.3% | 77.8% | 11.1% |
| Cc1ccc(N=Nc2c(N)nn3c(-c4cc5ccccc5oc4=O)ccnc23)cc1 | 61.5% | 49.2% | 48.2% | 53.8% | 57.9% | 34.9% | 57.1% | 150% | 70.2% | 39% |
| CCc1ccc(SC2c3cc(OC)ccc3Oc3nc(N)c(C#N)c(N)c32)cc1 (stereo not given) | -88.8% (active) | -76.2% (active) | 1.31% (active) | 4.16% (active) | -50.1% (active) | 3.73% (active) | -56.5% (active) | -87.9% (active) | 1.76% (active) | -50.1% (active) |
| Cn1cc(-c2cc3nc(-c4c[nH]c5ccccc45)cc(N)n3n2)c2ccccc21 | -65.5% (active) | 55.1% | -78.5% (active) | -61.2% (active) | 8.91% (active) | -73.9% (active) | 29.7% | 130% | -38.1% (active) | -19.4% (active) |
| Oc1ccc(Cl)c(Nc2ncnc3c2cnn3CC(Cl)c2ccc(Br)cc2)c1 (stereo not given) | 84.8% | 55.4% | 43.9% | 21.3% | 47.1% | 8.02% (active) | 18.3% | 98.9% | 59.8% | 34.7% |
| COc1cccc(/C=C/c2nc3ccccc3c(=O)n2CC(=O)Nc2ccccc2)c1 | 81% | 85.1% | 17.6% | -24.8% (active) | 11.7% | -15.6% (active) | 72.3% | 28% | 90.1% | 94.2% |
| Cc1ccc(C(=O)Nc2cc(-c3ccncc3)cc(C(F)(F)F)c2)cc1C#Cc1cnc2cccnn12 | 37.9% | 64.3% | 34.8% | 31.4% | 63.7% | 46.6% | 40.8% | 48.9% | 30% | 31.3% |
| Nc1nnc(-c2cncc(Br)c2)c(-c2c[nH]c3ccc(Br)cc23)n1 | 55.4% | 65.7% | 57.6% | 34.8% | 97.7% | 56.5% | 46% | 92.7% | 44.1% | 33% |
| COc1ccc(-c2cc(C(=O)N=Nc3c(O)[nH]c4ccc(Cl)cc34)c3ccccc3n2)cc1OC | 102% | 90.1% | 96.4% | 81.8% | 116% | 105% | 95.2% | 167% | 112% | 118% |
| COC(=O)CSC1=C(C)C(=O)C(OC)=C(OC)C1=O | 103% | 91% | 96.2% | 80.7% | 106% | 96.4% | 77.4% | 90.4% | 25% | 17.5% |
| CN1CCN(CCS(=O)(=O)Nc2cc(-c3ccc4ncnc(Nc5ccc(F)c(Cl)c5)c4c3)cnc2Cl)CC1 | -52.2% (active) | -22.2% (active) | 27.7% | 18.2% | 1.24% (active) | 23.2% | 6.32% (active) | -30.9% (active) | 8.02% (active) | -49.7% (active) |
| O=C(Cn1c(-c2ccccc2)nc2ccccc21)N=Nc1c(O)[nH]c2ccc(Cl)cc12 | 17.6% | 9.78% (active) | 5.72% (active) | 1.39% (active) | 28.5% | -47.3% (active) | 13% | -5.31% (active) | 31.8% | 27.4% |
| CC1=C(C)C(=O)C(N2CCSCC2)=CC1=O | 94.6% | 92.6% | 100% | 76.2% | 130% | 96.6% | 93.2% | 98.2% | 81% | 86.3% |
| CC1=C(C(=O)OCc2ccccc2)C(c2cccc3ccccc23)n2c(nc3ccccc32)N1 (stereo not given) | 18% | 41.9% | 30.6% | 34.2% | 66.6% | 41.1% | 30.5% | 62.6% | 25.8% | 32.3% |
| COc1ccc(/C=C/c2nc3ccccc3n3c(-c4cccc([N+](=O)[O-])c4)nnc23)cc1 | -60.3% (active) | -52% (active) | -72.2% (active) | -90.3% (active) | -47.3% (active) | -97.5% (active) | -91.1% (active) | 75.7% | -14.9% (active) | -36.5% (active) |
| O=C(N/N=C/c1ccc(Br)o1)c1[nH]c2ccc(Br)cc2c1-c1ccccc1 | 3.4% (active) | 12.6% | -59.1% (active) | -34% (active) | 9.96% (active) | -21.3% (active) | 2.87% (active) | -7.37% (active) | 4.07% (active) | -0.952% (active) |
| O=C(NC(=S)N1CCN(c2ncnc3c2cnn3-c2ccccc2)CC1)c1ccc(Br)cc1 | 87.4% | 76.4% | 48.4% | 70.7% | 127% | 69.2% | 47.8% | 104% | 81.2% | 81.5% |
